Giardia FBPA inh: inhibitors of Giardia lamblia fructose-1,6-bisphosphate aldolase; A8B2U2; purified Giardia FBPA; Potency, µM (top dose mostly 59.6 µM), for the others: top-dose activity, negative = inhibition, most hits filed as inhibitors; 290,000 tested, 0.71% active; AID 2451; note: nearly all actives have a fitted effect of over 55% in size
Target sequence (A8B2U2 whole entry, looked up): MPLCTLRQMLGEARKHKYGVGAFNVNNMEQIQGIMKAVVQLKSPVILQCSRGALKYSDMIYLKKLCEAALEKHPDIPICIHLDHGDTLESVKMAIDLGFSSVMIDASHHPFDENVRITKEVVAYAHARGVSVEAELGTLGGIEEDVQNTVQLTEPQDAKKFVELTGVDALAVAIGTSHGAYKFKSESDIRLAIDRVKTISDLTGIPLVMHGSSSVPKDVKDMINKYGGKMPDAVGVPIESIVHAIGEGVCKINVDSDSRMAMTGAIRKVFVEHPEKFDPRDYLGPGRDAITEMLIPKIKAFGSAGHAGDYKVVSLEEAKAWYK
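Giardia FBPA (40 nM reagent) was preincubated 10 min at RT with compound (up to 57.5 uM final), then substrate plus GAPDH/TPI/NAD/arsenate coupling system with diaphorase/resazurin was added; resorufin fluorescence (525/598 nm) was read after 20 min.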
AmpC detergent: inhibitors of E. coli AmpC beta-lactamase with detergent | 370,000 tested, 0.041% active | Potency, µM (doses to about 114 µM), without a hit: at the top dose activity change, negative = inhibition, hits mostly inhibitors | AID 485294 | P00811 | AmpC hydrolysis of nitrocefin, absorbance 480 nm, 0.01% Triton;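 note: 0% = no-compound wells and -100% = no-enzyme wells; nearly all actives have a fitted effect of over 25% in size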
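20 mM phosphate pH 7.0 + 0.01% (detergent screen) or 0.0001% Triton X-100; 5.3 nM AmpC reagent; cpd preinc 15 min RT; nitrocefin (800 uM stock) to start; A480 q20 s × 4 min; Activity was normalised to no-enzyme and no-compound control wells.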
Sm TGR block: S. mansoni TGR enzyme inhibition. Potency, µM (top dose mostly 114 µM), for inactives: at the highest dose activity change, negative = inhibition, hits mostly inhibitors. 360,000 tested, 3% active. Q962Y6. purified TGR, DTNB reduction, TNB absorbance 405 nm; note: nearly all actives have a fitted effect of over 60% in size
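Kinetic colorimetric format: TGR-catalysed, NADPH-driven DTNB reduction monitored via TNB absorbance. Enzyme dispensed at 20 nM; compound exposure 15 min at room temperature before reaction start.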
AmpC inh no detg: inhibitors of E. coli AmpC beta-lactamase without detergent; P00811; AmpC nitrocefin hydrolysis, absorbance 480 nm, 0.0001% Triton; Potency, µM (highest dose often 57.1 µM), inactives show at the top dose activity change, negative = inhibition, actives largely listed as inhibitors; 330,000 tested, 0.52% active; AID 485341;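 note: plate controls were no compound for no effect and no enzyme for full effect; nearly all actives have a fitted effect of over 20% in size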
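20 mM phosphate pH 7.0 + 0.01% (detergent screen) or 0.0001% Triton X-100; 5.3 nM AmpC reagent; cpd preinc 15 min RT; nitrocefin (800 uM stock) to start; A480 q20 s × 4 min; Activity was normalised to no-enzyme and no-compound control wells.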
The depositor's hits bear a star; [ ] = another dose, or the depositor's remark. Rows were chosen to be rich in hits. Some 3.6% of all compounds tested hit in one or more screens of this group. Calls come from the whole dose curve; as a rule, active = well fitted curve in the direction sought with a large enough effect; inconclusive = small, poorly fitted or top-dose-only effect, or another doubt; inactive = no such curve, though single readings can be large; an effect the other way counts as inactive or inconclusive. Unless noted, % is set by controls: 0 for no effect and ±100 for the full control effect; potency is the fitted concentration of half-maximal effect.

How did Nc1cc(S(=O)(=O)Nc2ccccc2Cl)ccc1N1CCCCC1 do in these assays?
AmpC inh no detg: -49%

What do the screens show for `CC(=O)c1cccc(NC(=O)c2cc(S(=O)(=O)N3CCOCC3)cs2)c1`?
AmpC detergent: 3%; Sm TGR block: -3%; AmpC inh no detg: -18%

What do the screens show for `COCCn1nnnc1C(c1ccccc1)N1CCN(c2ccccc2)CC1` (stereo not given)?
Giardia FBPA inh: -20%; AmpC detergent: 1%; Sm TGR block: -18%; AmpC inh no detg: 12%

How did CNC(=S)Nc1cccc(-c2cnc3ccccc3n2)c1 do in these assays?
Giardia FBPA inh: -11%; AmpC detergent: inconclusive; Sm TGR block: 11µM*; AmpC inh no detg: -30%

Results for O=C(NCc1cccc(Cl)c1)c1ccncc1 ?
AmpC detergent: 0%; Sm TGR block: 6%; AmpC inh no detg: 142%

Results for COc1cccc(CNc2nc3ccccc3c3nc(-c4cccc(C)c4)nn23)c1 ?
AmpC detergent: 6%; Sm TGR block: 2%

How did COc1ccc(C(=O)NC(=S)Nc2ccc(N3CCN(C(C)=O)CC3)cc2)cc1[N+](=O)[O-] do in these assays?
Giardia FBPA inh: 1%; AmpC detergent: 4%; Sm TGR block: 8.9µM*; AmpC inh no detg: 45%

Results for Cc1ccc(NC(=O)CSc2ccc(-c3ccco3)nn2)cc1 ?
Giardia FBPA inh: -4%; AmpC detergent: 5%; Sm TGR block: 10µM*; AmpC inh no detg: -34%

What do the screens show for `CC1=C(C(=O)OCc2ccccc2)C(c2cccc3ccccc23)NC(=O)N1CCCC(=O)O` (stereo not given)?
AmpC detergent: -12%; Sm TGR block: 0%; AmpC inh no detg: -6%

Results for Cc1cccc(C(=O)OCC(=O)NC(=O)c2ccccc2)c1O ?
AmpC detergent: -2%; Sm TGR block: 50µM*; AmpC inh no detg: -3%

Results for COc1ccc(NC(=S)Nc2cccc3cnccc23)cc1 ?
Giardia FBPA inh: inconclusive; AmpC detergent: -8%; Sm TGR block: 56µM*; AmpC inh no detg: -36%

Results for COc1ccc(C(=O)NCc2nnc(SCC(=O)Nc3ccc(C)cc3)n2-c2ccccc2)cc1 ?
AmpC detergent: 20%; Sm TGR block: 11%

What do the screens show for `CC(C)N(C(=S)Nc1cccc(S(=O)(=O)N(C)C)c1)c1ccccc1`?
Giardia FBPA inh: -14%; AmpC detergent: 2%; Sm TGR block: 11µM*; AmpC inh no detg: -20%

What do the screens show for `C[C@@H]1C[C@H](O)c2cc(Cl)ccc2N1`?
Giardia FBPA inh: -16%; AmpC detergent: -2%; Sm TGR block: 40µM*; AmpC inh no detg: -13%

What do the screens show for `CCC(C)NC(=O)CCCN1C(=O)CCn2nc(-c3cccn3C)cc21` (stereo not given)?
AmpC detergent: 9%; Sm TGR block: 3%

What do the screens show for `N#CC1=C2SCN(Cc3ccccc3)CN2C(=O)CC1c1ccccc1F` (stereo not given)?
Giardia FBPA inh: inconclusive; AmpC detergent: inconclusive; Sm TGR block: -30%; AmpC inh no detg: -24%

How did COc1ccc(CNC(=O)C2CCN(S(=O)(=O)c3ccc4c(c3)CC(C)N4C(C)=O)CC2)cc1 (stereo not given) do in these assays?
Giardia FBPA inh: 6%; AmpC detergent: -9%; Sm TGR block: -9%; AmpC inh no detg: 28%

Results for COc1ccc(NC(=S)NC(NC(=O)c2cccc(C)c2)C(Cl)(Cl)Cl)c([N+](=O)[O-])c1 (stereo not given) ?
Giardia FBPA inh: -6%; AmpC detergent: 0%; Sm TGR block: 0%; AmpC inh no detg: 4µM*

Results for CCc1ccccc1N1CSC2=C(C#N)C(c3cc(OC)c(OC)cc3OC)CC(=O)N2C1 (stereo not given) ?
Giardia FBPA inh: 4.5µM*; AmpC detergent: -2%; Sm TGR block: 6.3µM*; AmpC inh no detg: 17%

Results for Cc1cc(=O)oc2cc(OCC(=O)Nc3c(C(C)C)cccc3C(C)C)ccc12 ?
AmpC detergent: -2%; Sm TGR block: -7%

Results for Fc1ccc(NC(=S)Nc2cccc3cnccc23)cc1 ?
Giardia FBPA inh: 2.8µM*; AmpC detergent: -2%; Sm TGR block: 45µM*; AmpC inh no detg: -19%[11.4 µM]

High-throughput results deposited in PubChem BioAssay by National Center for Advancing Translational Sciences (NCATS).
